# Entries with a potency or affinity are not part of this list. The source made the active and inactive calls.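 The calls were made as follows: active = cell killing, with a fitted half-maximal concentration at or below twice the top valid dose tested; inconclusive = flat curve between 30% and 70% signal loss, or poor fit; inactive = effect in the rising direction, plus the rest.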
# Assay: cytotoxicity in A549 cells, dose response, cytotoxicity control, cell-based, cherry-picked samples (AID 1053184)
# Settings: A549 viability, CellTiter-Glo ATP luminescence, 72 h; series mostly up to 26 µM
row,SMILES,outcome
1,CNC[C@@H]1Oc2cc(C#Cc3ccccc3OC)ccc2S(=O)(=O)N([C@H](C)CO)C[C@H]1C,inactive
2,COc1ccc2c3c(n(C)c2c1)[C@@H](CO)N(CC1CC1)CC31CN(C(=O)c2ccc3c(c2)OCO3)C1,inactive
3,COc1cccc(-c2cccc(-c3nc(C(=O)Nc4ccc(-c5ccccc5)cc4)cc4c3[C@@H](CCO)N(S(=O)C(C)(C)C)C4)c2)c1 (stereo partly specified),inactive
4,C[C@H]1CNC(=O)[C@@H](Cc2ccc(C(F)(F)F)cc2)CCn2nncc2COC1,inactive
5,N#Cc1cccc(-c2ccc(C3[C@@H]4CN(C(=O)Nc5ccc(C(F)(F)F)cc5)C[C@H]3N4)cc2)c1 (stereo partly specified),inactive
6,CO[C@@H](CN(C)Cc1cc(F)ccc1F)[C@@H](C)CN(C(=O)Nc1ccc(C(F)(F)F)cc1)[C@H](C)CO,inactive
7,CN(C)C(=O)c1cccc(-c2ccc(C3[C@@H]4CN(Cc5ccccc5F)C[C@H]3N4)cc2)c1 (stereo partly specified),inactive
8,COc1cc(CN2C[C@@H]3N[C@H](C2)C3c2ccc(-c3ccc(C#N)cc3)cc2)cc(OC)c1 (stereo partly specified),inactive
9,O=S(=O)(c1ccc(F)cc1)N1C[C@@H]2N[C@H](C1)C2c1ccc(/C=C/c2ccccc2)cc1 (stereo partly specified),inactive
10,C[C@H](CO)N1C[C@H](C)[C@@H](CN(C)Cc2ccccc2)Oc2c(NC(=O)Cc3cn(C)c4ccccc34)cccc2C1=O,inactive
11,C/C=C/c1ccc([C@H]2[C@@H](CO)N3C(=O)CN(Cc4ccc(F)cc4)C[C@@H]23)cc1,inactive
